Screens from PubChem BioAssay.
Beta apoptosis = beta cell apoptosis inhibition | INS-1E cytokine-induced death, ATP luminescence, 48 h; percent of positive-control rescue, neutral wells zero | protection from apoptosis, % (concentration not given with the values) | 300,000 compounds, 0.8% hits | AID 435005;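 active = Every replicate reaches about 75%, or at least half do and their mean reaches it too, limit read from the data; inconclusive = At least half of replicates reach the limit but their mean does not; inactive = Under half of replicates reach the limit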;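 note: higher means more ATP so stronger rescue from cytokine killing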
Mdm2 MdmX PPI = disrupts the human Mdm2-MdmX interaction; 330,000 compounds, 3% hits; SaOS-2 split-luciferase Mdm2/MdmX complementation, luminescence; O15151+Q00987; inhibition, % at 8 µM;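 active = inhibition of at least 50% at 8 µM in the primary screen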
A1 inh = inhibitors of the anti-apoptotic protein A1, read as caspase activation; 330,000 compounds, 0.066% hits; caspase activation, % (concentration not given with the values); MEF A1-2A-BIM cells, Caspase-Glo 3/7 luminescence, 3 h; percent of clofoctol response, vehicle zero; AID 2462;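 active = over half of replicate activation scores above 10%, or exactly half above 10 with the replicate mean above 10; inconclusive = replicate mean below 10 yet half the replicates above 10; inactive = over half of replicates below 10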
697 NFkB inh = lowers PMA/ionomycin-induced NF-kB signal in 697 B cells; inhibition, % at 4 µM; 330,000 compounds, 0.33% hits; 697 B-cell NF-kB luciferase reporter, 16 h; in the data active = inhibition above about 35%
NTR1 agonist = NTR1 (human) agonism. NTR1-U2OS beta-arrestin-GFP spot imaging, agonist mode. activation, % at 20 µM. 330,000 compounds, 0.17% hits. AID 493036;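 active = activation at or above 40% of the spot to cytoplasm intensity ratio, with at least 20 cells analyzed; inconclusive = wells under 20 cells, flagged as cytotoxic or low count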
Target sequence (P30989 whole entry, looked up): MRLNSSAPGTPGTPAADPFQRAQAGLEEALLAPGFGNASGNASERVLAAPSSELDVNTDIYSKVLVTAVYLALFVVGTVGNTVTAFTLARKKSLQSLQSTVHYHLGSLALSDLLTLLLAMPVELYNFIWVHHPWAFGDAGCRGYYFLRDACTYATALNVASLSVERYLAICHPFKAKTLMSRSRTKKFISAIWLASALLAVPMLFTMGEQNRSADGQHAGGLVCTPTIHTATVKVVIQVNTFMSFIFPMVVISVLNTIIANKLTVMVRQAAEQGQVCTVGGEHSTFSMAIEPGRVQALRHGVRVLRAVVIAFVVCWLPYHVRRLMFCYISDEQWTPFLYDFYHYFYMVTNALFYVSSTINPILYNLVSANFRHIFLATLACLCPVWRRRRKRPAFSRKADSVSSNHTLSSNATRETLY
Jurkat NFkB inh = lowers PMA/ionomycin-induced NF-kB signal in Jurkat cells. PMA/ionomycin-induced NF-kB luciferase reporter, luminescence. AID 435003. inhibition, % at 4 µM. 330,000 compounds, 0.53% hits; in the data active = inhibition above about 50%
Mdm2 MdmX conf = human Mdm2/MdmX binding inhibition, confirmed; luminescent assay; 10,000 compounds, 55% hits; shares compounds with Mdm2 MdmX PPI; inhibition, % at 8 µM; in the data active = inhibition above about 40%
Full FLuc ctr = counter-screen for Mdm2/MdmX inhibitors: full-length luciferase; shares compounds with Mdm2 MdmX PPI; inhibition, % at 8 µM; SaOS-2 full-length luciferase counterscreen, luminescence; 6,200 compounds, 77% hits;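 active = mean inhibition at 8 µM reaching about 37%, which flags the compound as non-specific, limit read from the data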;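 note: p53-null SaOS-2 cells with luciferase driven by a doxycycline-inducible promoter; compound on cells about two nights before reading with doxycycline added after day one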
A number is an active result; – = inactive; ? = inconclusive; · = not tested or not shown. Compounds with a hit are over-represented: about 3.8% of the library has one in this group of screens.

SMILES	Beta apoptosis	Mdm2 MdmX PPI	A1 inh	697 NFkB inh	NTR1 agonist	Jurkat NFkB inh	Mdm2 MdmX conf	Full FLuc ctr
CCCCN(CC)CCNC(=O)c1cc2c(-c3ccccc3F)nn(C)c2s1	–	–	–	–	–	–	·	·
Cc1ccc(NC(=S)/N=C(\N)Nc2nc(C)c3cc(C)c(C)cc3n2)cc1C	–	–	–	–	–	–	·	·
Cc1cc(C)c(S(=O)(=O)NCC2CCC(C(=O)NCCCN3CCC(C)CC3)CC2)c(C)c1 (centres undefined)	–	50.6	–	–	–	–	–	·
Cc1noc(C)c1CSc1nc2ccccc2c(=O)n1-c1ccc(F)cc1F	–	66.3	–	–	–	–	53.0	57.7
COc1cccc(NC(=O)CN(C)C(=O)c2cc(-c3ccc(C)o3)nc3ccccc23)c1	–	–	–	–	–	–	·	·
C/C(=C\c1ccc(C(=O)O)cc1)c1ccc2c(c1)C(C)(C)CCC2(C)C	–	58	–	–	–	–	52	44
CCOc1ccc(S(=O)(=O)N2CCN(C(=O)C3CCC3)CC2)cc1	–	–	–	–	–	–	·	·
COc1cccc(C(=O)Nc2ccc3c(cc2=O)[C@@H](NC(C)=O)CCc2cc(OC)c(OC)c(OC)c2-3)c1	–	71	–	–	–	–	66	99
O=c1[nH]c(=O)n(Cc2ccco2)c2c1C(C(F)(F)F)(C(F)(F)F)N=C(c1ccc(F)cc1)N2	102	65	–	–	–	–	84	58
Nc1nc(C2CC2)c(Sc2sc(N)nc2C2CC2)s1	–	51	–	–	–	–	–	119
COc1ccc(CN(CCC(c2ccc(F)cc2)C2CCOC(C)(C)C2)C(=O)c2ccco2)cc1 (centres undefined)	–	76	–	–	–	–	53	131
CCCCCCc1cc2cc(S(=O)(=O)c3ccc(Cl)cc3)c(=O)oc2cc1O	–	75	–	–	–	–	–	·
O=C(N/N=C/c1cccc(Cl)c1)c1c(O)c2c([nH]c1=O)CCCC2	–	68.8	–	–	–	–	–	·
CN(C)S(=O)(=O)c1cccc(NC(=O)c2cc(-c3cccs3)nn2-c2cccc(Cl)c2)c1	–	50.5	–	–	–	–	57.5	64.8
Cc1cc(C)c2nc(Cl)c(C3NC(=O)c4ccccc4N3)cc2c1 (centres undefined)	–	–	–	–	–	–	·	·
Cc1ccc(S(=O)(=O)c2nnn3c2nc(NC2CCN(Cc4ccccc4)CC2)c2ccccc23)cc1C	·	63.7	–	–	–	–	–	51.5
CC1(C)CC(NC(=O)c2cccc(S(=O)(=O)N(Cc3ccccc3)c3ccccc3)c2)CC(C)(C)N1	–	95	–	–	–	–	59	61
Oc1ccc2ccccc2c1/C=N/Nc1ccccc1	–	–	–	–	–	–	·	·
COc1ccc(-c2nc3c(c(=O)n(C)c(=O)n3C)n2CC2CC(c3ccccc3)=NO2)cc1OC (centres undefined)	–	61	–	–	–	–	45	89
CCOC(=O)[C@@H]1[C@H]2COc3ccccc3[C@H]2N2C(=O)N(c3ccc(OC)cc3)C(=O)[C@]12C	–	–	–	–	–	–	·	·
Cc1cc(/C=N/n2cnnc2)c(C)n1-c1ccc(OCc2ccc(F)cc2)cc1	·	65.1	–	–	–	–	–	78.1
COc1cccc(CNC(=O)c2cccs2)c1	–	–	–	–	–	–	·	·
O=C(Nc1ccccc1O)c1c(O)c2c([nH]c1=O)CCCC2	–	–	–	–	–	–	·	·
CC(C)C[C@]1(c2ccccc2)ON(c2ccccc2C(F)(F)F)C1=O	–	–	–	–	–	–	·	·
COCCN(C(=O)COC(=O)/C=C/c1ccc2c(c1)OCO2)c1c(N)n(Cc2ccccc2)c(=O)[nH]c1=O	–	–	–	–	–	–	·	·
SMILES	Beta apoptosis	Mdm2 MdmX PPI	A1 inh	697 NFkB inh	NTR1 agonist	Jurkat NFkB inh	Mdm2 MdmX conf	Full FLuc ctr
CCc1c(C(=O)c2ccc(Cl)cc2)oc2c(C)c3oc(=O)cc(C)c3cc12	–	59.1	–	–	–	–	–	·
CCOc1cc(NCc2ccccc2)c2ncn(C(C)C)c2c1	–	–	–	–	–	–	·	·
CC[C@]12c3[nH]c4cc(CCC(=O)N(C)C)ccc4c3CCN1C(=O)[C@@H](CC(=O)NCC13CC4CC(CC(C4)C1)C3)C[C@@H]2C(=O)N1CCN(C(=O)c2ccco2)CC1	·	50	·	–	–	·	–	·
Cc1cc(-c2ccc(N=Nc3c(S(=O)(=O)O)cc4cc(S(=O)(=O)O)cc(N)c4c3O)c(C)c2)ccc1N=Nc1c(S(=O)(=O)O)cc2cc(S(=O)(=O)O)cc(N)c2c1O	77	62	–	–	–	–	57	48
O=C(C1CCC1)N1CCN(c2ccc(Cl)cc2)CC1	–	–	–	–	–	–	·	·
COc1cc(/C=C(\C#N)c2nc3ccccc3s2)ccc1OCC(=O)Nc1ccccc1	–	·	–	·	·	·	·	·
COc1ccc(N2CCN(C(=O)c3ccc(CS(=O)Cc4ccc(C)cc4)o3)CC2)cc1 (centres undefined)	–	–	–	–	–	–	·	·
CCCN(CC(=O)Nc1ccccc1C)C(=O)CCl	–	95	–	–	–	–	97	49
CC(=O)c1ccc(NC(=O)CCS(=O)(=O)c2ccc3c(c2)n(C)c(=O)c(=O)n3C)cc1	–	–	–	–	–	–	·	·
COC(=O)c1cc(=O)n(CCc2ccc(OC)cc2)c(=Nc2ccc(F)c(Cl)c2)s1	–	71.5	–	–	–	–	–	·
Cc1c(CN(C)C)c2c(n1Cc1ccccc1)C(=O)c1ccc(Br)cc1-2	–	77	–	–	–	–	61	–
CCc1noc(C)c1C(=O)N(CCOC)c1c(N)n(CC(C)C)c(=O)[nH]c1=O	–	–	–	–	–	–	·	·
O=C(N/N=C/c1ccc(O)cc1O)c1ccc(CN2C(=O)c3cccc4cccc2c34)cc1	93.2	75.3	–	–	–	–	74.5	–
COc1ccccc1N1CCN(Cc2cc(=O)c(OCC#N)co2)CC1	·	–	–	–	–	–	·	·
Cn1c(=O)[nH]c(=O)c2c1nc(SCC(N)=O)n2Cc1cccc(Br)c1	–	63.5	–	–	–	–	–	·
Cc1ccc2c(c1)C(=O)C(=O)N2CCOc1ccccc1	–	65.2	–	–	–	–	46.2	95.1
COc1cccc(C(=O)Oc2cc3c4c(c2)C(C)=CC(C)(C)N4C(=O)C3=O)c1	–	67	–	–	–	–	50	45
Cc1ccc(C(c2cc(Br)ccc2O)N2CCSCC2)cc1 (centres undefined)	–	–	–	–	–	–	·	·
Cc1cccc2cc(-c3nc4ccc(C(=O)O)cc4[nH]3)c(=O)oc12	–	–	–	–	–	–	·	·
COc1cccc(/C=N/Nc2nc3ccccc3n3cnnc23)c1	–	–	–	–	–	–	·	·
COc1ccc(-n2nc3c(N4CCC(C(=O)NCc5ccccc5C)CC4)nnc(C)c3c2C)cc1	–	100	–	–	–	–	98	51
C=CCOc1cccc(C(=O)/C=C2/C(=O)Nc3ccccc32)c1	–	85.6	–	–	65.6	–	–	·
O=C(Nc1ccc(F)cc1)c1ccc2c(=O)n(CC3CCCO3)c(=S)[nH]c2c1 (centres undefined)	·	–	–	–	–	–	·	·
